FMDV antiviral: blocks foot and mouth disease virus. FMDV antiviral cell-based qHTS. hit rate 1.2% among 410,000. Potency, µM (doses to about 57.9 µM), hits mostly inhibitors. AID 1159524; calls by dose curve; tested in HEK293T cells; further: read-out not given here; nearly all actives have a fitted effect of over 45% in size
VACV Venus inh: inhibitors of vaccinia virus (Venus reporter) | Potency, µM (highest dose often 36.5 µM), actives largely listed as inhibitors | Vaccinia virus Venus reporter expression, fluorescence | hit rate 0.46% among 330,000 | AID 720580; calls by dose curve; tested in A549 cells; further: nearly all actives have a fitted effect of over 30% in size
Vaccinia mCherry: inhibitors of vaccinia virus infection (mCherry reporter signal); Vaccinia virus mCherry reporter infection, fluorescence; Potency, µM (doses to about 36.5 µM), most hits filed as inhibitors; hit rate 0.63% among 310,000; AID 720579; calls by dose curve; tested in A549 cells; further: nearly all actives have a fitted effect of over 35% in size
Sm TGR block: inhibitors of Schistosoma mansoni thioredoxin glutathione reductase | Q962Y6 | purified TGR, DTNB reduction, TNB absorbance 405 nm | Potency, µM (titrated, usually from 114 µM), hits mostly inhibitors | hit rate 3% among 360,000; active means well fitted inhibition curve with a large enough effect; inconclusive means small, poorly fitted or top-dose-only effect; inactive means no such curve, though single readings can be large or run the other way; further: nearly all actives have a fitted effect of over 60% in size
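TGR 20 nM + NADPH 100 uM (dispensed conc.), cpd preinc 15 min RT; start with NADPH (500 uM addition) then DTNB (15 mM addition). Kinetic TNB absorbance, 405 nm filter. Four-parameter Hill fit across titration.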
Marburg entry inh: blocks Marburg virus binding to or entry into cells; AID 540276; Potency, µM (titrated, usually from 37.8 µM), most hits filed as inhibitors; hit rate 1.8% among 300,000; Marburg virus pseudotyped entry inhibition, cell reporter; calls by dose curve; tested in HEK293 cells
LASV entry inh: inhibitors of Lassa virus binding or cell entry; Lassa virus pseudotype entry inhibition, cell reporter; Potency, µM (doses to about 37.9 µM), usual class: inhibitors; hit rate 1.2% among 300,000; AID 540256; calls by dose curve; tested in HEK293 cells; further: nearly all actives have a fitted effect of over 50% in size
Of the large screens only hits and unclear results are named; the others gave an inactive call; ! = a repeat was not active. A selection: hits, their analogues and other compounds. The true share with any hit is near 5.4%.

Cc1ccc(CNC(=O)c2ccc(CSCc3ccc(C)cc3)o2)cc1	Sm TGR block inconclusive, LASV entry inh inconclusive (no result: Marburg entry inh)
Cc1ccc(NC(=O)CN2CCSc3ccc(S(=O)(=O)N4CCCC4)cc32)cc1C	none (no result: Marburg entry inh)
COc1ccccc1S(=O)(=O)Cc1ccc(C(=O)NC2CCCCC2)o1	Sm TGR block 39.8µM
CCOc1cc(/C=N/NC(N)=S)cc(Br)c1OCc1ccccc1C	Marburg entry inh inconclusive, LASV entry inh inconclusive (no result: VACV Venus inh, Vaccinia mCherry)
Cc1ccccc1-c1cc(N(C)C)ncn1	none (no result: VACV Venus inh, Vaccinia mCherry, Sm TGR block, Marburg entry inh, LASV entry inh)
Cc1c(/C=N/NC(=O)c2cccnc2)c2ccccc2n1Cc1ccccc1	FMDV antiviral 14µM, LASV entry inh inconclusive
CC(C)NCC(O)COc1cccc2ccccc12 (stereo unspecified)	Marburg entry inh 0.79µM!
CS(=O)(=O)N1CCC[C@@]2(CCN(Cc3ccc(C#N)cc3)C2)C1	none (no result: VACV Venus inh, Vaccinia mCherry, Sm TGR block, Marburg entry inh, LASV entry inh)
CCN(C(=O)c1sc2nc3n(c(=O)c2c1C)CCCCC3)c1ccc(OC)cc1	Sm TGR block 22.4µM (no result: Marburg entry inh)
COc1ccc(C(=O)C=Cc2ccc3c(c2)OCO3)cc1OC	none (no result: Sm TGR block, Marburg entry inh, LASV entry inh)
CC(C)C(=O)N1CCN(c2ccc(NC(=O)COc3ccccc3[N+](=O)[O-])cc2)CC1	FMDV antiviral 15.8µM, Marburg entry inh inconclusive, LASV entry inh inconclusive (no result: Sm TGR block)
CC12CCC(C(=O)N/N=C/c3ccc(O)cc3O)(OC1=O)C2(C)C (stereo unspecified)	Vaccinia mCherry 14µM, Marburg entry inh inconclusive, LASV entry inh inconclusive
O=c1[nH]c2cc3c(cc2cc1C(c1nnnn1CC1CCCO1)N1CCCC1)OCO3 (stereo unspecified)	none (no result: VACV Venus inh, Vaccinia mCherry)
COc1ccc(CCNC(=O)c2cc(C(=O)c3cc(C)ccc3O)cn(CCc3ccc(OC)cc3)c2=O)cc1	Marburg entry inh inconclusive, LASV entry inh 2.82µM
COc1cccc(NC(=O)c2cccc(C(=O)Nc3cccc(OC)c3)n2)c1	LASV entry inh inconclusive
CS(=O)(=O)N1CCC2(CCCN(C(c3ccccc3)c3ccccc3)C2)CC1	none (no result: VACV Venus inh, Vaccinia mCherry, Sm TGR block, Marburg entry inh, LASV entry inh)
CCc1ccc(S(=O)(=O)c2cn(CC)c3cc(N4CCCCC4)c(F)cc3c2=O)cc1	none (no result: Marburg entry inh)
CCCn1c(CCC(=O)Nc2ccccc2Cc2ccccc2)nc2cc(S(=O)(=O)N3CCOCC3)ccc21	Marburg entry inh 13µM, LASV entry inh inconclusive (no result: Vaccinia mCherry)
Cc1ccc(NC(=O)N2CCN(C(=O)c3ccco3)CC2)cc1Cl	none
COc1cc(/C=C(/C(=O)c2cccs2)c2nc3ccccc3[nH]2)ccc1O	FMDV antiviral 25.1µM, Marburg entry inh 4.11µM, LASV entry inh inconclusive (no result: VACV Venus inh, Vaccinia mCherry)
Cc1ccc(NC(=O)CN2C(=O)CCc3ccccc32)cc1C	none (no result: Marburg entry inh)
Cc1c(C(=O)N(Cc2ccc(N(C)C)cc2)CC2CCCO2)oc2ccc(Br)cc12 (stereo unspecified)	Marburg entry inh inconclusive, LASV entry inh inconclusive
COc1ccccc1/C=C/C(=O)c1ccc(NC(C)=O)cc1	FMDV antiviral inconclusive, VACV Venus inh inconclusive, Vaccinia mCherry inconclusive, Marburg entry inh 13µM, LASV entry inh 11µM
C/C(=N\NC(=O)C12CCC(C)(C(=O)O1)C2(C)C)c1ccccc1O (stereo unspecified)	Vaccinia mCherry inconclusive (no result: Marburg entry inh, LASV entry inh)
Cc1ccc(OC(=O)COc2ccccc2C)cc1	none
NS(=O)(=O)c1cccc(NC(=O)CN2CCc3ccccc32)c1	Sm TGR block inconclusive
COc1ccccc1N(C)S(=O)(=O)c1ccc(C(=O)Nc2ccc(N3CCOCC3)cc2)cc1	FMDV antiviral 39.8µM, VACV Venus inh inconclusive, Vaccinia mCherry inconclusive, Marburg entry inh inconclusive, LASV entry inh inconclusive
O=C(C1=C(O)C(=O)N(CCN2CCOCC2)C1c1ccc(F)cc1)c1cc2ccccc2o1 (stereo unspecified)	Sm TGR block 28.2µM (no result: VACV Venus inh, Vaccinia mCherry, Marburg entry inh, LASV entry inh)
Cc1cc(NC(=O)CCC(=O)N(Cc2cccs2)C(C(=O)NC2CCCC2)c2cccnc2)no1 (stereo unspecified)	none (no result: VACV Venus inh, Vaccinia mCherry)
COc1ccc(NC(=O)COC(=O)c2cccc(S(=O)(=O)N(C)C)c2)cc1	Marburg entry inh inconclusive
O=C(CSc1nc2c(c(=O)n1-c1ccc(F)cc1)SCC2)NCc1ccco1	Sm TGR block 40µM (no result: VACV Venus inh, Vaccinia mCherry)
COc1ccccc1S(=O)(=O)Cc1ccc(C(=O)NC2CC2)o1	Sm TGR block inconclusive (no result: VACV Venus inh, Vaccinia mCherry, Marburg entry inh, LASV entry inh)
CC(C)=CCN1C(=O)[C@]2(O[C@H](COc3ccccc3)CC3=CCCC32)c2c(Br)cccc21 (stereo partly specified)	none (no result: FMDV antiviral, VACV Venus inh, Vaccinia mCherry, Sm TGR block, LASV entry inh)
CN1CCC(N(C)S(=O)(=O)c2ccc(NC(=O)COc3ccc(Br)cc3Cl)cc2)CC1	Marburg entry inh 8.91µM, LASV entry inh 6.31µM
CC(C)CC(=O)Nc1ccc2oc(-c3ccncc3)nc2c1	none (no result: Vaccinia mCherry)
Cc1ccc(C)c(NC(=O)C(Sc2nncn2C)c2ccccc2)c1 (stereo unspecified)	Sm TGR block 89µM
O=C(Nc1ccc(Cl)cc1)Nc1cccc(C(=O)O)c1	FMDV antiviral 8.91µM, Marburg entry inh 0.92µM, LASV entry inh 0.326µM
COc1ccc(Br)cc1-c1nc2c(c(=O)[nH]c(=O)n2Cc2ccccc2)n1C	LASV entry inh inconclusive
O=C1N[C@H](Cc2ccccc2)COC(=O)[C@H](Cc2ccc(F)cc2)CC/C=C/C[C@@H]1CC(=O)N(CCO)Cc1ccccc1	VACV Venus inh inconclusive, Vaccinia mCherry 28µM (no result: Sm TGR block, Marburg entry inh, LASV entry inh)
Cc1ccc(-n2cc(C(=O)c3ccccc3O)cn2)cc1	Marburg entry inh inconclusive, LASV entry inh 3.5µM
Cc1nc(-c2cccc(NC(=O)c3ccc(-n4nccc4C)cc3)c2)cs1	FMDV antiviral 22.4µM, LASV entry inh inconclusive
O=C(Cc1ccccc1)Nc1nonc1NC(=O)c1ccccc1	Marburg entry inh 13µM, LASV entry inh inconclusive
Cc1cc(/C=C2\C(=O)NC(=O)N(c3ccc(Br)cc3)C2=O)c(C)n1-c1cc(C(=O)O)cc(C(=O)O)c1	Sm TGR block 8.91µM (no result: Marburg entry inh, LASV entry inh)
COc1ccc2nc(N(Cc3cccnc3)C(=O)c3ccc(Cl)cc3)sc2c1	LASV entry inh inconclusive (no result: Marburg entry inh)
COc1ccccc1-c1c(C#N)c(N)nc2c1CCc1ccccc1-2	FMDV antiviral 32µM, VACV Venus inh inconclusive, Vaccinia mCherry inconclusive, Marburg entry inh inconclusive, LASV entry inh inconclusive
COc1ccccc1N(CC1CO1)S(=O)(=O)c1ccccc1 (stereo unspecified)	none
Cc1ccc(-n2c3nc(=O)n(C)c(=O)c-3cc3c(Cl)cccc32)c(C)c1	Marburg entry inh inconclusive
CSc1nc(N)nc(SCC(=O)C23CC4CC(CC(C4)C2)C3)c1C#N	FMDV antiviral inconclusive, Marburg entry inh 20.6µM (no result: VACV Venus inh, Vaccinia mCherry)
O=C(Nc1nc(-c2ccccn2)cs1)c1ccc2c(c1)OCCO2	VACV Venus inh inconclusive, Vaccinia mCherry 11µM (no result: Marburg entry inh, LASV entry inh)
COc1cccc(Cn2c(=O)cc(C)c3c(C)nn(-c4ccc(C)cc4)c32)c1	none (no result: Marburg entry inh)

Compound activity (PubChem BioAssay)
